Test results as given in PubChem BioAssay AID1251 (SRMLSC, 2008).
“And” between values parts separate entries of the source, which are not always exact repeats. Equal values may be shown once. In all, about 200,000 compounds went through this assay and about 720 (0.36%) were called active. Cut-off read from the data, not from the text of the source: active = inhibition above about 30%; inactive = the rest, inconclusive results apart. For the sample, actives were picked, then their nearest neighbours and some compounds at random.

Experiment: antivirals against arbovirus infection, primary screen, cell-based, full library, 10K replicate subset (AID 1251)
[1] = arbovirus infection cell-based antiviral screen, at 10 µM, stronger effect = higher value

COCc1c(C(=O)OCc2c(C)noc2C)oc2ccccc12
inhibition [1]: 3.37% (inactive)

O=C(c1ccc2ccccc2n1)N1CCN(c2ccccc2Cl)CC1
inhibition [1]: 36% (active)

O=C(C1=C[C@H](C2CC2)C[C@H](OCc2ccc(CO)cc2)O1)N1CCN(Cc2ccccc2)CC1
inhibition [1]: 4.26% (inactive)

Cc1ccc2nsnc2c1S(=O)(=O)N1CCCC1C(=O)O (stereo not given)
inhibition [1]: 1.07% (inactive)

COc1cccc(CNn2cn[nH]c2=S)c1OCc1ccccc1
inhibition [1]: -1.17% (inactive)

O=C(CN(CC1CCCO1)C(=O)CNS(=O)(=O)c1ccc(F)cc1)NCc1ccco1 (stereo not given)
inhibition [1]: 2.42% (inactive)

O=C(Nc1ccn(Cc2ccccc2)n1)c1cccc(F)c1
inhibition [1]: -18.6% (inactive)

O=C(Nc1ccn(Cc2ccccc2)n1)c1n[nH]c([N+](=O)[O-])c1Cl
inhibition [1]: 50.2% (active)

CNCC(O)CN1CCN(c2ccccc2OC)CC1 (stereo not given)
inhibition [1]: 3.01% (inactive)

O=C(Nc1ccn(Cc2ccc(F)cc2)n1)c1ccncc1
inhibition [1]: 3.28% (inactive)

CCOC(=O)C(=Cc1ccccc1OC)C(=O)OCC
inhibition [1]: 1.92% (inactive)

CSc1ccccc1NC(=O)CN(C)CC(=O)Nc1ccc(Cl)cc1[N+](=O)[O-]
inhibition [1]: 9.71% (inactive)

CCCCSc1[nH]c(=O)c(C(=O)OCC)cc1C#N
inhibition [1]: 39.8% (active)

Cc1nc(Nc2ccc(S(=O)(=O)N3CCCC3)cc2)c2nnn(Cc3ccccc3)c2n1
inhibition [1]: -12.5% (inactive)

COc1ccc2c(c1)CCC/C2=N\OC(=O)c1ccccc1F
inhibition [1]: -1.6% (inactive)

CCOc1ncccc1C(=O)N(C)CC(=O)Nc1ccc(F)cc1
inhibition [1]: -2.52% (inactive)

O=C(O)/C=C/c1cn(Cc2ccccc2)nc1-c1cccs1
inhibition [1]: 9.79% (inactive)

N#Cc1ccc(C(=O)Nc2nc(-c3cccs3)c(C(=O)C(F)(F)F)s2)cc1
inhibition [1]: 2.83% (inactive)

COc1cc(OC)cc(C(=O)OCC(=O)Nc2sccc2C(N)=O)c1
inhibition [1]: 4.53% (inactive)

COc1cc(NC(=O)COc2ccccc2Cl)ccc1NC(=O)C(C)C
inhibition [1]: -3.4% (inactive)

COc1cc(NS(=O)(=O)c2ccc(NC(=O)c3ccc(S(=O)(=O)N4CCCCC4)cc3)cc2)ncn1
inhibition [1]: -0.14% (inactive)

COc1ccccc1N1CCN(C(=O)c2ccc(Cl)c(S(=O)(=O)N3CCCC3)c2)CC1
inhibition [1]: 4.9% (inactive)

O=C(CSc1ncn[nH]1)NCc1ccc2c(c1)OCO2
inhibition [1]: 2.87% (inactive)

Cc1ccc(N2CCN(C3=NC(=O)/C(=C\c4cccs4)S3)CC2)cc1
inhibition [1]: 6.43% (inactive)

O=c1c2c(ncn1Cc1ccccc1)nc1n2CCC1
inhibition [1]: -1.22% (inactive)

COc1ccc(/C=N/NC(=O)C(C)N(c2ccc(OC)cc2)S(C)(=O)=O)cc1 (stereo not given)
inhibition [1]: -1.77% (inactive)

COc1ccc(CCn2ccc(O)c(Cc3ccc(Cl)cc3Cl)c2=O)cc1OC
inhibition [1]: 5.76% (inactive)

Cc1nc(Nc2ccc3c(c2)OCCO3)c2nnn(Cc3ccccc3Cl)c2n1
inhibition [1]: 51.5% (active)

CCOC(=O)c1ccccc1N1C(=O)C2Sc3[nH]c(=O)sc3C(/C=C/c3ccccc3)C2C1=O (stereo not given)
inhibition [1]: -0.3% (inactive)

CCn1c(Cc2ccccc2)nnc1SCc1nc2ccccc2c(=O)[nH]1
inhibition [1]: 5.28% (inactive)

CN(C)NC(=O)C(NC(=O)c1ccc(N)cc1)C12CC3CC(CC(C3)C1)C2 (stereo not given)
inhibition [1]: 5.7% (inactive)

CCSc1nnc(NC(=O)Cc2ccccc2OC)s1
inhibition [1]: 3.03% (inactive)

O=c1[nH]c(CN2CCOCC2)nc2scc(-c3ccccc3)c12
inhibition [1]: 5.07% (inactive)

O=C(CNCc1ccc(F)cc1)Nc1ccccc1-c1ccccc1
inhibition [1]: -16.4% (inactive)

NC(=O)CC[C@@H]1NC(=O)[C@@H]2CCCN2C(=O)c2cc([N+](=O)[O-])cc(F)c2NCCC[C@@H](C(N)=O)NC1=O
inhibition [1]: 8.77% (inactive)

CC(=O)Nc1ccc(NC(=O)COc2ccccc2C(=O)Nc2cccc(Cl)c2Cl)cc1
inhibition [1]: 33.1% (active)

COc1cccc(-n2c(SCC(=O)c3c[nH]c4ccccc34)nc3ccccc3c2=O)c1
inhibition [1]: 5.13% (inactive)

N#Cc1c(-c2ccc(F)cc2)nc(-c2ccccc2)[nH]c1=O
inhibition [1]: 6% (inactive)

COc1ccc(C)cc1NC(=O)C(OC(=O)c1cccc(S(=O)(=O)N(C)c2ccccc2)c1)c1ccccc1 (stereo not given)
inhibition [1]: 2.04% (inactive)

CNC(=S)N1CCN(c2ccccn2)CC1
inhibition [1]: 8.2% (inactive)

C=CCn1c(P(C)(=O)O)nc2ccccc21
inhibition [1]: -2% (inactive) and 0.03% (inactive)

Cc1ccc(CN2CCN(Cc3ccc4ncccc4c3)CC2CCO)cc1 (stereo not given)
inhibition [1]: 4.14% (inactive)

CCCCNC(=O)Nc1c(C)cc(SC#N)cc1C
inhibition [1]: -9.26% (inactive)

O=C(Nc1nnc(SCc2c(Cl)cccc2Cl)s1)C1CCCO1 (stereo not given)
inhibition [1]: -0.49% (inactive)

O=C(Nc1nc(-c2ccncc2)cs1)C1COc2ccccc2O1 (stereo not given)
inhibition (arbovirus infection cell-based antiviral screen; at 10 µM; stronger effect = higher value): -2.24% (inactive)
inhibition (arbovirus infection cell-based antiviral screen; measured here: 10K subset replicate screen; at 10 µM; stronger effect = higher value): 4.95%

O=C(Nc1nnc(SCc2ccc(Cl)cc2Cl)s1)C1COc2ccccc2O1 (stereo not given)
inhibition [1]: 30.9% (active)

CC(=O)Nc1ccc(OCCC[n+]2cccc(C(=O)[O-])c2)cc1
inhibition [1]: 1.68% (inactive)

CCN(c1ccc(NC(=O)COC(=O)CCc2nc3ccccc3n2-c2ccccc2)cc1)C(C)C
inhibition [1]: -15.1% (inactive)

Cc1c(Cl)cccc1NC(=O)Nc1ccc(C(=O)N2CCCC2)cc1
inhibition [1]: -2.79% (inactive)

O=C1N/C(=N\N=C\c2ccco2)SC1Cc1ccc(F)cc1 (stereo not given)
inhibition [1]: 29.1% (inactive)

NC1=NC(=O)C(Cc2cccc(Cl)c2Cl)S1 (stereo not given)
inhibition [1]: 9.95% (inactive)

O=C1NC(=Nc2ccc(Cl)cc2)SC1Cc1cccc(Cl)c1Cl (stereo not given)
inhibition [1]: 30.2% (active)

Cc1ccc(C)n1NC(=O)c1ccc([N+](=O)[O-])cc1
inhibition [1]: 0.14% (inactive)

CCOC(=O)c1c(Cc2ccc(Cl)cc2)c[nH]c1C
inhibition [1]: -0.75% (inactive)

COc1cccc2c(O)cc(=O)n(C)c12
inhibition [1]: -3.62% (inactive)

Cc1ccc(S(=O)(=O)NCc2csc(C)n2)c(C)c1
inhibition [1]: 12.2% (inactive)

Cc1nc(CNS(=O)(=O)c2cccnc2)cs1
inhibition [1]: 32.7% (active)

Cc1nc(CNS(=O)(=O)c2ccc(Oc3ccccc3)cc2)cs1
inhibition [1]: 10.3% (inactive)

N#C/C(=C\c1ccc(N2CCOCC2)o1)C(=O)N1CCOCC1
inhibition [1]: -2.38% (inactive)

N#Cc1c(NC(=O)C2CC(Cl)=CCC2C(=O)O)sc2c1CCCCC2 (stereo not given)
inhibition [1]: 31.9% (active)

N#Cc1c(NC(=O)C2CCCO2)sc2c1CCCCC2 (stereo not given)
inhibition [1]: 6.23% (inactive)

N#Cc1c(NC(=O)CCCl)sc2c1CCCCC2
inhibition [1]: -2.94% (inactive)

CC(=O)Nc1ccc(S(=O)(=O)NCC(=O)OCc2cc(=O)oc3ccc4ccccc4c23)cc1
inhibition [1]: 2.02% (inactive)

Cc1cc(C)n2nc(C(=O)N(C)C(c3ccccc3)c3ccccc3)nc2n1
inhibition [1]: 24.9% (inactive)

COc1cc(C(=O)NCc2ccc(-n3cccc3)cc2)cc(OC)c1OC
inhibition [1]: 2.99% (inactive)

N#Cc1ccccc1Sc1ccccc1C(=O)OCC(=O)NC1CCCCC1
inhibition [1]: 5.04% (inactive)

COC(=O)C1=C(NC(=O)C(C)(C)C)CCS1
inhibition [1]: 2.37% (inactive)

Cc1ccnc(NS(=O)(=O)c2ccc(NC(=O)c3ccc(S(=O)(=O)N(C)C)cc3)cc2)n1
inhibition [1]: 14.3% (inactive)

Cc1c(CCOC(=O)CC23CC4CC(CC(C)(C4)C2)C3)sc[n+]1Cc1ccc([N+](=O)[O-])cc1
inhibition [1]: -19.1% (inactive)

COC(=O)C1=C(C(=O)OC)C(c2cc([N+](=O)[O-])ccc2O)c2sc(=O)[nH]c2S1 (stereo not given)
inhibition [1]: -2.76% (inactive)

Cc1ccc(NC(=O)c2ccccn2)cc1S(=O)(=O)N1CCOCC1
inhibition [1]: 20% (inactive)

Cc1cccc(NC(=O)NC(=S)NC(=O)c2ccccc2)c1
inhibition [1]: 10.4% (inactive)

CCC(=O)NCc1cc(-c2nn(C)c(=O)c3ccccc23)ccc1OC
inhibition [1]: -10.6% (inactive)

O=C(COC(=O)c1ccccc1F)Nc1cc(S(=O)(=O)N2CCOCC2)ccc1N1CCCC1
inhibition [1]: 3.02% (inactive)
